TGFb inhibitor – inhibitors of TGF-b signaling | HepG2 CAGA-GFP TGF-b/SMAD3 reporter, GFP fluorescence, 18 h; TGF-beta stimulated, 500 pg/mL final | Potency, µM (series often up to 46.1 µM), without a hit: top-dose activity, negative = inhibition, most hits filed as inhibitors | 410,000 compounds, 1.2% hits | AID 588855; also: potency is read from the fitted curve at half-maximal effect; % is scaled to controls: 0 for no effect and ±100 for the full control effect; nearly all actives have a fitted effect of over 65% in size
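Inhibition of TGF-beta-driven CAGA-GFP reporter expression in HEPG2 cells is measured by cellular GFP fluorescence after 18 h stimulation with 500 pg/mL recombinant TGF-beta in 1% FBS medium at 37 degrees C.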
DRD3 antagonist – D3 dopamine receptor (human) antagonism. P35462. D3R cells, DiscoveRx beta-arrestin luminescence, antagonist mode; hits give low values. max response, negative = inhibition, %. 360,000 compounds, 2.5% hits; in the data active = max response below about -50%; inconclusive = no clear call, values can overlap the other calls; also: % is scaled to controls: 0 for no effect and ±100 for the full control effect
Target sequence (P35462 whole entry, looked up): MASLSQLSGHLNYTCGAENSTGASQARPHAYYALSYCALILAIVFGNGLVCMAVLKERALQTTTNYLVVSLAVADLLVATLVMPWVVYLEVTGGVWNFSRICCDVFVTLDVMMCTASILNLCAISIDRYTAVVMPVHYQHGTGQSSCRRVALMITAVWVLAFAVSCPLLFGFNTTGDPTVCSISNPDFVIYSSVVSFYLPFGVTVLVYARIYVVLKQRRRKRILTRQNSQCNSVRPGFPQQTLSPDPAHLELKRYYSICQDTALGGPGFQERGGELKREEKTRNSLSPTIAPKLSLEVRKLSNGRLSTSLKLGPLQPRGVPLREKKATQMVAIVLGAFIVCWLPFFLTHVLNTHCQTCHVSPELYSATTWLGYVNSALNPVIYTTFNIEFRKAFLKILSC
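Cells plated overnight at 1500 cells/well, then exposed to library compounds with dopamine controls for 90 minutes at 37 degrees C. DiscoveRx reagent added for 30–60 minutes at room temperature; luminescence read, quantitative HTS format.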
ATXN viability – reduces viability in counter-screen for ATXN expression inhibitors; S2 cells (HEK-293 line with an ATXN2-luciferase reporter) viability, CellTiter-Fluor protease fluorescence, 24 h; Potency, µM (series often up to 56.7 µM), most hits filed as cytotoxic; 400,000 compounds, 0.49% hits; also: potency is read from the fitted curve at half-maximal effect; nearly all actives have a fitted effect of over 40% in size
D3 ag – agonists of human D3 dopamine receptor. 410,000 compounds, 0.58% hits. max activation, %. P35462. D3R DiscoveRx beta-arrestin cells, luminescence, 90 min. AID 652048; in the data active = max activation above about 30%; also: 0% is about no effect
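Agonist mode: compounds and dopamine controls were applied to plated cells for 90 min at 37 degrees C after an overnight attachment at 1500 cells/well. Luminescent read-out followed 30 - 60 minutes at room temperature with DiscoveRx detection reagent.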
HepG2 viability – counter-screen for TGF-b inhibitors: cytotoxicity in HepG2 cells | HepG2 CAGA-GFP viability, ATP luminescence, 18 h | 410,000 compounds, 0.76% hits | Potency, µM (top dose mostly 46.1 µM), inactives show top-dose activity change, negative = cytotoxicity, actives largely listed as cytotoxic; also: potency is read from the fitted curve at half-maximal effect
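CellTiter-Glo luminescence gave cytotoxicity after 18 hours at 37 degrees C. The cells were HepG2 CAGA-GFP in 1% FBS DMEM, stimulated with 500 pg/mL TGF-beta after compound addition. %Activity was normalised to no-cell wells (complete cell-killing) and DMSO (no toxicity), and curves were fitted and classified.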
ATXN2 expr inh – ATXN2 expression inhibition; HEK-293 ATXN2-luciferase reporter, luminescence, 24 h; Potency, µM (doses to about 57 µM), without a hit: at the top dose activity change, negative = inhibition, most hits filed as inhibitors; 360,000 compounds, 0.72% hits; also: potency is read from the fitted curve at half-maximal effect; % is scaled to controls: 0 for no effect and ±100 for the full control effect; nearly all actives have a fitted effect of over 55% in size
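ATXN2-luciferase reporter cells (luciferase flanked by upstream and downstream ATXN2 gene portions) were treated 24 h at 37 °C with compounds at up to 57 uM. SteadyGlo luminescence gave expression; GF-AFC fluorescence gave viability.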
Starred values were filed as active, the others as inactive; i = inactive; ? = inconclusive; nt = no result given; [ ] = another dose, or the depositor's remark. Sampled rows, rich in hits. Any-hit rate of the full collection: about 4.7%. Unless noted, calls follow the shape of the dose curve; as a rule, active = well fitted curve in the direction sought with a large enough effect; inconclusive = small, poorly fitted or top-dose-only effect, or another doubt; inactive = no such curve, though single readings can be large; an effect the other way counts as inactive or inconclusive.

SMILES	TGFb inhibitor	DRD3 antagonist	ATXN viability	D3 ag	HepG2 viability	ATXN2 expr inh
CCc1ccc(/C(C)=N/NC(=O)c2ccccn2)cc1	5%	10	i	1	-5%	8%
COc1ccc(NC(=O)CC2C(=O)N(c3cccc(OC)c3)C(=O)N2Cc2ccc3c(c2)OCO3)cc1 (configuration not stated)	-20%	nt	?	7	2%	-2%
COc1ccc(-c2nc(-c3ccccc3)nc(N3CCN(C)CC3)c2C#N)cc1	-8%	-85*	i	-12	-6%	-21%
Cc1c(Cl)cccc1NC(=S)NC1CCN(Cc2ccccc2)CC1	?	-72*	i	-13	-23%	-16%
CCOC(=O)CN(C(=O)CSc1nnc2c(n1)[nH]c1ccc(F)cc12)c1ccccc1	1%	-60*	i	-10	-28%	-4%
O=C(CCN1C(=O)COc2ccccc21)NCCC1=CCCCC1	6%	-110*	i	-21	-14%	-2%
Cc1cccc(C)c1NC(=O)NCCCN1CCN(c2ccccc2)CC1	-2%	?	i	38*	-6%	-2%
Cc1ccc(-n2c(SCc3ccccc3F)nc3[nH]ncc3c2=O)cc1C	?	nt	?	3	-113%	?
O=C1CC(c2ccco2)CC2=C1C(c1ccc(O)cc1)n1nc(C(F)(F)F)nc1N2 (configuration not stated)	1%	nt	nt	nt	-27%	nt
COc1ccccc1-c1nn(CCC(=O)Nc2cccc(C(C)=O)c2)c2nc(C)cc(C)c12	-24%	nt	i	3	-19%	?
O=C(CCC(=O)N1CCOc2ccc(Cl)cc21)NCc1ccccc1	0%	?	i	-14	-3%	-3%
CNC(=O)C1CCC(Cn2c(=O)c3sccc3n(CC(=O)Nc3ccc(C)c(C)c3)c2=O)CC1 (configuration not stated)	?	nt	i	-10	-16%	?
C[C@@]12CCC[C@H]1[C@@H]1CC[C@H]3C[C@@H](O)CC[C@]3(C)[C@H]1CC2	nt	nt	25µM*	3	nt	12%
COCc1nnc(NC(=O)c2ccc(S(=O)(=O)N(CC(C)C)CC(C)C)cc2)o1	-11%	9	i	7	-1%	-27%
Cc1sc2nc(C3CC3)nc(SCC(=O)N3CCc4ccccc4C3)c2c1C	?	50	?	46*	-17%	-3%
Fc1ccc(CN2CCC(Cc3ccccc3)CC2)cc1F	-10%	?	i	-17	3%	-22%
CC(C)(C)n1ncc2c(=O)n(Cc3cc(F)ccc3Cl)cnc21	-3%	nt	nt	nt	-1%	nt
Cc1c(C(=O)Nc2ccc(F)cc2)oc2ccc(S(=O)(=O)N3CC(C)CC(C)C3)cc12 (configuration not stated)	?	-62*	i	-4	-8%	-15%
O=C(c1ccco1)N1CCN(C/C=C/c2ccccc2)CC1	13%	-109*	i	-20	-37%	-3%
O=C(O)[C@@H](O)[C@@H](O)[C@H](O)[C@H](O)CO	8%	nt	nt	nt	14%	nt
CCSc1nc2ccccc2n1Cc1ccccc1F	7%	?	i	-9	-20%	-27%
CCOC(=O)N1CCN(c2ncnc3scc(-c4ccc(Cl)cc4)c23)CC1	16µM*	74	i	11	-26%	nt
CCc1ccc(C2c3c(-c4ccccc4O)n[nH]c3C(=O)N2Cc2ccncc2)cc1 (configuration not stated)	?	nt	25µM*	-13	-43%	-19%
CCN(CC)CCn1c(=N)n(CC(=O)c2ccc(Br)s2)c2ccccc21	?	-73*	nt	-24	-149%	?
Cc1ccc(CNc2ncnc3nc[nH]c23)cc1	10%	nt	nt	nt	-1%	nt
O=C(c1cnn2cccnc12)N1CCOc2ccc(C(O)C(c3ccccc3)c3ccccc3)cc2C1 (configuration not stated)	nt	nt	i	nt	nt	nt
N#Cc1c(NC(=O)CN2C(=O)c3ccccc3C2=O)oc(-c2ccccc2)c1-c1ccccc1	1%	?	i	-17	-2%	2%
COc1cc(-c2cc3n(C)c(C)c(CCC(=O)NC4CCCCC4)c(=O)n3n2)cc(OC)c1OC	-3%	nt	nt	5	-11%	nt
COc1cccc(-n2nnnc2S(C)(=O)=O)c1	?	-77*	28µM*	-8	-101%	?

Bioassay records from PubChem BioAssay.
